We go through 45 compounds from PubChem BioAssay AID2685 (National Center for Advancing Translational Sciences (NCATS), 2010).

The campaign covered roughly 320,000 compounds. About 2,100 (0.66%) were called active. About 53% were inconclusive and are not listed. The sample holds actives, similar compounds and a random draw of the others, so the mix is not that of the screen. The call rests on the fitted dose curve; in most records, active means well fitted inhibition curve with a large enough effect in the signal ratio, with a control signal flat (not every such curve was filed as active); inconclusive means small, poorly fitted or top-dose-only effect, or effect the other way, or a change in a side signal; inactive means flat fitted curve, though single readings scatter; the % refers to the signal ratio.
Potency means the concentration at half of the fitted maximal effect.

A short description of this assay: qHTS Assay for Lipid Storage Modulators in Drosophila S3 Cells.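 On cell number change: cells counted by Cell Tracker Red CMTPX staining in the red channel.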 On lipid storage change, negative = inhibition: on the % scale 0 is the no-effect control and ±100 the full control effect. As to conditions: BODIPY lipid droplet fluorescence, 18-24 h, cells fed with added oleic acid; cell number change: measured here: cell count max response; series mostly up to 46.1 µM; lipid storage change, negative = inhibition: at the top concentration. A digest of the protocol: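 Drosophila S3 cells loaded with oleic acid (400 uM, as added) and compounds at several concentrations; lipid droplets imaged by 488-nm laser-scanning cytometry, 500–530 nm intensity and object ratio to cell channel. Percent activity normalized to 20 uM Triacsin C.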
Background: qHTS replaces the single test concentration by a dilution series.
On to `O=C(Nc1ccccc1)c1ccc(CN2CCc3ccccc3C2)cc1`, for which the “lipid storage change, negative = inhibition” value was -0.669% (inactive) and the cell number change came to 7.26%.

As for `O=C(CNC(=O)C1CCCCC1)Nc1cc(Cl)cc(Cl)c1`, the “lipid storage change, negative = inhibition” value was -17% (inactive). On to `Cc1ccc2c(CN3CCOCC3)cc(=O)oc2c1`, for which the “lipid storage change, negative = inhibition” value is 8.89% (inactive) and the cell number change was found to be 3.55%.

For `COc1ccc(NC(=O)C2=CC(c3ccc(C)cc3)=NS(=O)(=O)N2C)cc1`, the Potency was 5.17 µM (active) and the cell number change was 4.61%. Consider `COc1cccc(C(=O)NCc2nnc(SCC(=O)Nc3nccs3)n2-c2cccc(C)c2)c1`, for which the “lipid storage change, negative = inhibition” value was 7.07% (inactive) and the cell number change is -7.27%. For `O=C(NCCN1C(=O)S/C(=C\c2ccc(Cl)c([N+](=O)[O-])c2)C1=O)C1=COCCO1`, the “lipid storage change, negative = inhibition” value is -27.2% (inactive) and the cell number change is 12.4%.

For the compound `COc1cc(/C=C2\SC(=S)N(CCCCC(=O)O)C2=O)ccc1OS(=O)(=O)c1ccc(C)cc1`, the Potency was 20.6 µM (active) and the cell number change is -25.4%. With `CCCn1c(-c2ccccc2)nc2c(=O)n(C)c(=O)[nH]c21`, the “lipid storage change, negative = inhibition” value was -1.42% (inactive) and the cell number change is -15.6%. In the case of `O=C(/C=C/c1cccc(Cl)c1)NCCc1ccccc1`, the compound was classed as inactive and the cell number change is 4.34%.

With `O=C(Nc1cccc([N+](=O)[O-])c1)Nc1cccc([N+](=O)[O-])c1`, the “lipid storage change, negative = inhibition” value was -13.5% (inactive) and the cell number change is -6.97%.

Consider `CCN1CCN(C(c2cccnc2)c2c(NC(=O)c3ccco3)sc(C)c2C)CC1` (configuration not stated), for which the Potency was 8.2 µM (active) and the cell number change amounted to -4.13%. For the compound `Cc1ccccc1NC(=O)/C=C/c1ccc([N+](=O)[O-])s1`, the Potency was 9.2 µM (active) and the cell number change is -29.7%.

With `CCOc1ccc(-c2nnn(CC(=O)NCc3cccs3)n2)cc1`, the “lipid storage change, negative = inhibition” value was 7.4% (inactive) and the cell number change worked out at -5.47%. For the compound `CC1=CC(C)(C)NC(=S)N1C(C)c1ccccc1` (configuration not stated), the call was inactive and the cell number change is 20.7%. As to `CCCCc1c(O)nc(SCC(=O)Nc2cccc3ccccc23)n(-c2ccccc2OC)c1=O`, the Potency is 20.6 µM (active) and the cell number change was 14.5%. With `O=C1c2ccccc2C(=O)c2c(NCCCN(CCO)CCO)cccc21`, the cell number change is 7.53% and the lipid storage change, negative = inhibition was 13.2% [at 9.22 µM] (inactive). On to `CCOCCCNC(=O)Cn1cc2c(n1)CCCC2`, for which the “lipid storage change, negative = inhibition” value is -2.58% (inactive) and the cell number change stood at 13.2%. `O=C(COc1ccccc1)NNC(=S)NC(=O)c1ccc(Cl)cc1Cl`: the “lipid storage change, negative = inhibition” value is 3.86% (inactive) and the cell number change worked out at -11.7%. As for `Cc1nc2ccccc2n1CSc1ccccc1`, the compound was classed as inactive and the cell number change was 7.45%. As for `Cc1onc(-c2ccccc2Cl)c1C(=O)N1CCC(C)CC1`, the call was inactive and the cell number change worked out at -10.5%. As for `Cc1cc(/C=C2\SC(=S)N(Cc3ccco3)C2=O)c(C)n1-c1ccccc1`, the “lipid storage change, negative = inhibition” value was 24.5% (inactive) and the cell number change worked out at -3.86%. For `CCc1ccccc1Nc1nn2c(=O)c3ccc(C(=O)NCc4cccs4)cc3nc2s1`, the “lipid storage change, negative = inhibition” value was -18.5% (inactive) and the cell number change was -9.06%.

`Cc1ccc(CSCC(=O)N(C)CC(=O)Nc2ccc(C)cc2)cc1`: the “lipid storage change, negative = inhibition” value is 0.736% (inactive) and the cell number change was found to be 15.6%. In the case of `CC(=O)c1cccc(NC(=O)NC2CCCCCCC2)c1`, the “lipid storage change, negative = inhibition” value is 10.8% (inactive). Turning to `O=C(N/C(=C/c1ccccc1)C(=O)N1CCCCCC1)c1ccccc1`, the “lipid storage change, negative = inhibition” value is 0.572% (inactive) and the cell number change is 10.3%. In the case of `Cc1cc(Br)ccc1NC(=O)C(C)c1ccc([N+](=O)[O-])cc1` (configuration not stated), the call was inactive and the cell number change was 6.98%.

Take `COc1cc(OC)cc(C(=O)NCC(=O)OCC(=O)c2cc(OC)ccc2OC)c1`: the Potency is 23.1 µM (active) and the cell number change is -7.21%. Consider `O=C(NCCC1CCCCN1S(=O)(=O)c1ccccc1)C(=O)NC1CCCC1` (configuration not stated), for which the “lipid storage change, negative = inhibition” value was 9.91% (inactive) and the cell number change was found to be -1.87%. On to `O=C(CCl)Nc1ccc(N=Nc2ccccc2)cc1`, for which the Potency is 5.8 µM (active) and the cell number change was -14.8%. As to `O=C(CSc1ccc(-c2ccccn2)nn1)N1CCCC1`, the compound was called inactive and the cell number change was 4.79%. On to `CC(C)N(C)CCOC(=O)c1ccc2c(c1)OCCO2`, for which the “lipid storage change, negative = inhibition” value was 4.51% (inactive) and the cell number change was found to be -0.0823%.

With `O=C(NCC1CCCCC1)c1cccc(S(=O)(=O)N2CCCC2)c1`, the “lipid storage change, negative = inhibition” value is 6.69% (inactive) and the cell number change is 3.1%. For the compound `O=C(CCN1C(=O)/C(=C/c2cccs2)SC1=S)Nc1cccc(C(=O)O)c1`, the Potency is 0.164 µM (active) and the cell number change was found to be -17.1%. For the compound `O=C(CCc1nc2ccccc2c(=O)[nH]1)OCc1cccc(C(F)(F)F)c1`, the call was inactive and the cell number change is -19.1%. Turning to `O=c1[nH]c(CN2CCN(c3ccc(F)cc3)CC2)nc2ccccc12`, the “lipid storage change, negative = inhibition” value was 9.13% (inactive) and the cell number change worked out at -21.1%.

Turning to `COc1ccc(C(=O)NCc2nnc(SCC(=O)N3CCCC3)o2)cc1`, the call was inactive. Consider `CCN(C(=O)COC(=O)c1ccc(Cl)c(N)c1)C1CCS(=O)(=O)C1` (configuration not stated), for which the “lipid storage change, negative = inhibition” value was 0.308% (inactive) and the cell number change is 6.77%. Regarding `O=C1/C(=C\c2cccnc2)CCc2ccccc21`, the “lipid storage change, negative = inhibition” value is 5.43% (inactive) and the cell number change was -16.3%. As for `Cc1[nH]n(-c2ccccc2)c(=O)c1N=Nc1ccccc1C(=O)N1CCOCC1`, the “lipid storage change, negative = inhibition” value was 12.8% (inactive) and the cell number change is -24.3%.

In the case of `CCOC(=O)c1sc(NC(=O)c2ccccc2C(=O)O)c(C(=O)OCC)c1C`, the “lipid storage change, negative = inhibition” value was 9% (inactive) and the cell number change was -2.04%. On to `CC(C)(C)OC(=O)N1CCC(C(=O)O)CC1`, for which the “lipid storage change, negative = inhibition” value is 3.97% (inactive) and the cell number change stood at 14%.

For the compound `CC(C)(C)NC(=O)NC(=O)COC(=O)C1=COCCO1`, the “lipid storage change, negative = inhibition” value is -1.3% (inactive) and the cell number change amounted to -19.1%.

Take `COc1ccccc1NC(=O)c1c(Nc2ccccc2C)sc(C(=O)Nc2cccc(Cl)c2)c1N`: the Potency was 1.64 µM (active) and the cell number change was -26.6%.

Take `Fc1ccc(COc2ccc(-c3nnco3)cc2)c(Cl)c1`: the compound was called inactive and the cell number change was 3.42%. As for `CN(C)CCCNC(=O)C1CCNCC1`, the call was inactive and the cell number change was -14.6%.
